Assay outcomes from PubChem.
Compounds with a hit are over-represented: about 3.2% of the library has one in this group of screens.
GDH-TPI counter-1: GDH-TPI coupled enzyme inhibition counter-screen; GDH-TPI coupled enzyme counterscreen, NADH absorbance; AID 588335; inhibition, % at 4.8 µM; hit rate 1.2% among 360,000; in the data active = inhibition above about 30%
Mtb FBA inh: inhibits M. tuberculosis FBA enzyme; P9WQA3; purified M. tuberculosis FBA, fluorescence read-out; inhibition, % at 1 µM; hit rate 2.3% among 360,000; in the data active = inhibition above about 27%
Mtb betalactam: beta-lactam sensitization of Mtb H37Rv. M. tuberculosis H37Rv growth with meropenem, percent inhibition. inhibition, % at 25 µM. hit rate 0.27% among 330,000. AID 434955;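 note: growth measured after seven days incubation then overnight dye step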
SSB-PriA inh: inhibitors of Klebsiella pneumoniae PriA binding to SSB C-terminal tail; AlphaScreen SSBct-PriA binding, biotinylated peptide; inhibition, % at 33 µM; AID 1272365; hit rate 0.6% among 430,000; in the data active = inhibition mostly above about 37%, no sharp cut-off; inactive = mostly below about 20%
Rv3671c protease: inhibits the M. tuberculosis serine protease Rv3671c | inhibition, % at 5.96 µM | hit rate 0.048% among 320,000 | AID 2606; in the data active = inhibition above about 38%;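 note: extracellular domain of Rv3671c used as enzyme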
UGM FP inh: inhibitors of M. tuberculosis UDP-galactopyranose mutase. P9WIQ1. purified UGM, fluorescence polarization probe displacement. inhibition, % at 10 µM. hit rate 0.06% among 320,000. AID 504406; in the data active = inhibition above about 10%, passing the limit was not always enough; inconclusive = no clear call, values can overlap the other calls
Target sequence (P9WIQ1 whole entry, looked up): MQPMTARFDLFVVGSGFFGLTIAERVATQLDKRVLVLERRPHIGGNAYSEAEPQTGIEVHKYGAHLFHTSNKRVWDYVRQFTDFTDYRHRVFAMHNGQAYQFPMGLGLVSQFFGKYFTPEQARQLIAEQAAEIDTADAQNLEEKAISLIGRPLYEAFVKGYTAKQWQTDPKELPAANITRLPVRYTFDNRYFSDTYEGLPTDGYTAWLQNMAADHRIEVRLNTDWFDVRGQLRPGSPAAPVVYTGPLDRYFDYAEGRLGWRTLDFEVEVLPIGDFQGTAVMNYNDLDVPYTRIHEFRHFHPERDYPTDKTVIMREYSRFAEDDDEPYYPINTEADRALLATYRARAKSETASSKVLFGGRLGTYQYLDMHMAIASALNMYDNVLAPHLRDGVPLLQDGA
Mtb FBA inh conf: confirmation of M. tuberculosis fructose-bisphosphate aldolase inhibitors. shares compounds with Mtb FBA inh. purified M. tuberculosis FBA, fluorescence read-out. inhibition, % at 1 µM. hit rate 78% among 5,600. AID 651616; in the data active = inhibition above about 27%
GDH-TPI counter-2: counter-screen for M. tuberculosis FBA inhibitors: GDH-TPI coupled enzyme inhibition. GDH-TPI coupled enzyme counterscreen, fluorescence. AID 652141. hit rate 81% among 5,600. shares compounds with Mtb FBA inh. inhibition, % at 1 µM; in the data active = inhibition above about 10%
GDH-TPI DR: inhibits GDH-TPI coupling enzymes in dose response | shares compounds with Mtb FBA inh | GDH-TPI coupled enzyme assay, fluorescence, artifact counterscreen | IC50, µM | hit rate 79% among 170 | AID 652145
Hits are given with their value; . = inactive; ? = inconclusive; / = no result shown; + = active, no number. Unless noted, the rule behind the calls is not given here.

SMILES | GDH-TPI counter-1 | Mtb FBA inh | Mtb betalactam | SSB-PriA inh | Rv3671c protease | UGM FP inh | Mtb FBA inh conf | GDH-TPI counter-2 | others
CC(=O)C1=C(O)C(=Cc2ccccc2)OC1=O | . | . | / | / | / | / | / | /
COC(=O)C1C2C=CC3(CN(Cc4cccs4)C(=O)C13)O2 (stereo not drawn) | . | . | . | . | . | . | / | /
O=C(Nc1nnc(SCc2cc(=O)c(OC(=O)c3ccccc3F)co2)s1)c1cccs1 | / | / | / | . | / | / | / | /
Cc1cc(C(=O)COC(=O)c2nccnc2N)c(C)n1C | . | 62 | . | . | . | ? | . | .
O=C(COc1ccc(F)cc1)NCc1cc(-c2ccco2)on1 | / | / | / | . | / | / | / | /
c1ccc(CN=C2NN=C(c3ccccc3)CS2)cc1 | . | . | . | . | . | . | / | /
c1ccc(-c2cc(-c3nc4ccccc4[nH]3)c3ccccc3n2)cc1 | . | 60.3 | . | . | . | . | 68.7 | 71.2
NC(=O)COc1c(-c2ccco2)oc2ccccc2c1=O | . | . | . | . | . | . | / | /
CCOc1ccc(-c2csc(-n3nc(C)cc3NC(=O)Cc3cccs3)n2)cc1 | / | / | / | . | / | / | / | /
O=c1[nH]nc(-c2cc(-c3ccccc3)nc3ccccc23)o1 | . | 65.0 | / | / | / | / | 121.6 | 93.7
Cc1c(Cl)cccc1-n1ccn(CC(N)=O)c(=O)c1=O | / | / | / | . | / | / | / | /
N#CC1(C#N)C(c2ccccc2)OC23CCCCC2C1(C#N)C(=N)O3 (stereo not drawn) | . | 75 | . | . | . | . | 58 | 64
COc1cccc2sc(Nc3nnc(-c4ccc(F)cc4)o3)nc12 | 40 | 49 | . | . | . | . | + | +
CC(=O)Nc1cc(-c2cccc(C)c2)cn2c(-c3ccc(S(C)(=O)=O)cc3)cnc12 | . | 35.0 | / | / | / | / | . | .
N#CC1(C#N)C(c2ccccc2)OC23CCCCCC2C1(C#N)C(=N)O3 (stereo not drawn) | . | 41 | . | . | . | . | 40 | 34
COc1ccc(C=NNC2=NS(=O)(=O)c3ccccc32)cc1OC | / | / | / | . | / | / | / | /
Cc1coc2cc3oc(=O)cc(C)c3cc12 | . | . | . | . | . | . | / | /
N#C/C(=C\c1c(Oc2ccc(Cl)cc2)nc2ccccn2c1=O)C(=O)NC1CCS(=O)(=O)C1 (stereo not drawn) | . | 86 | . | . | . | . | + | 182
CCN(CC)CCCN(Cc1cc2cc3c(cc2[nH]c1=O)OCO3)C(=S)NCCOC | 34.1 | 52.4 | . | . | . | . | . | .
O=C(NCC1CCN(C(=O)c2ccncc2)CC1)c1cccs1 | / | / | / | . | / | / | / | /
CC(C)COc1ccc(-c2nnc(-c3ccco3)o2)cc1 | . | 42.7 | . | . | . | . | 53.7 | 43.1
COc1ccc(N2CCN(CCC(N)=O)CC2)cc1 | . | 31 | . | . | . | . | 78 | 53
CN1CCN(C(=O)c2cc3c(ccc4ccccc43)oc2=O)CC1 | . | 54 | . | . | . | . | 45 | 31
COc1ccc(C(=O)N2CCN=C2c2ccccc2)cc1OC | . | . | . | . | . | . | / | /
Cc1cc(OCC(=O)NCc2cccnc2)c2c(C)c(C)c(=O)oc2c1 | . | 30 | . | . | . | . | 140 | 122
SMILES | GDH-TPI counter-1 | Mtb FBA inh | Mtb betalactam | SSB-PriA inh | Rv3671c protease | UGM FP inh | Mtb FBA inh conf | GDH-TPI counter-2 | others
COc1ccc(-c2nc3ccc([N+](=O)[O-])cc3[nH]2)cc1 | . | . | . | . | . | . | / | /
Cc1cc(Oc2nc3ccccn3c(=O)c2/C=C(\C#N)C(=O)NC2CCS(=O)(=O)C2)ccc1Cl (stereo not drawn) | . | 45 | . | . | . | . | 139 | 113
CCOP(=O)(OCC)c1nc(-c2ccc(C)cc2)oc1NCc1ccccc1 | . | 84 | . | . | . | . | 172 | 186
COc1ccccc1C(=O)NC(=S)N1CCNC(=O)C1CC(=O)OCC1CCCO1 (stereo not drawn) | / | / | / | . | / | / | / | /
N#CCC(=O)N/N=C/c1ccc(N2N=C(c3ccccc3)CC2c2ccccc2)cc1 (stereo not drawn) | . | 85 | . | / | . | . | . | . | GDH-TPI DR=0.28
O=C(Cc1ccccc1F)c1ccc(O)cc1O | . | . | . | . | . | . | / | /
NC(=O)C1CCN(C(=O)CCc2csc(NC(=O)c3ccc[nH]c3=O)n2)CC1 | / | / | / | . | / | / | / | /
COc1ccc2nc3oc(C(=O)N4CCN(c5cccc(C(F)(F)F)c5)CC4)cc3cc2c1 | . | . | . | . | . | . | / | /
COC(=O)CCCN1C(=O)c2cccc3cccc(c23)C1=O | . | 35 | . | . | . | . | 129 | 111
O=Cc1ccc(N2N=C(c3ccccc3)CC2c2ccccc2)cc1 (stereo not drawn) | . | 86 | . | . | . | . | 136 | 89
O=C(O)CC(CC(=O)O)c1ccc(F)cc1 | / | / | / | . | / | / | / | /
O=C(Cc1n[nH]c(=O)[nH]c1=O)NN=Cc1ccccc1O | / | / | / | . | / | / | / | /
CCCCc1cc(=O)oc2cc(C)cc(OCC(=O)NCc3cccnc3)c12 | . | 46 | . | . | . | . | . | 13
COC(=O)[C@]1(C)N[C@H](c2ccc(-c3cccc(Cl)c3)c(OC)c2)[C@@H]2C(=O)N(C)C(=O)[C@@H]21 | . | 37.9 | . | . | . | . | 46.8 | 40.8
O=c1oc(CCCO)cc2ccc(C#Cc3ccsc3)cc12 | . | 57 | . | . | . | . | 87 | 73
Cn1c(=O)oc2ccc(S(=O)(=O)NCCN3CCN(c4ccccc4F)CC3)cc21 | / | / | / | . | / | / | / | /
c1csc(-c2cnc3ccccc3n2)c1 | . | 63.1 | . | . | . | . | . | .
O=C(O)c1sc2cc(C(F)(F)F)cnc2c1-c1cccs1 | . | 30 | . | . | . | . | + | +
N#Cc1nc(-c2ccccc2Cl)oc1N1CCOCC1 | . | 33.4 | . | . | . | . | 113.1 | 92.3
COc1ccc(-c2c(-c3cc(OC)cc(OC)c3)n(C)c3ccc(-c4ccc(OC)c(F)c4)cc23)cc1 | . | . | . | . | . | . | / | /
COc1cc2c(cc1OC)C(=CC(=O)c1cccc([N+](=O)[O-])c1)NCC2 | / | / | / | . | / | / | / | /
COc1ccc(CNC(=O)c2cc3c(=O)n4cccc(C)c4nc3n(CC3CCCO3)c2=N)cc1 (stereo not drawn) | . | . | . | . | . | . | / | /
O=C(NCc1ccc2c(c1)OCO2)c1ccc2c(=O)n(-c3ccccc3)c(=O)n(Cc3cccc(Cl)c3)c2c1 | / | / | / | . | / | / | / | /
CCC(C)NC(=O)CSc1ccc(N2CCN(c3cccc(C(F)(F)F)c3)CC2)nn1 (stereo not drawn) | / | / | / | . | / | / | / | /
c1ccc(-c2noc(-c3cccc4ccccc34)n2)nc1 | . | 45.5 | . | . | . | . | + | +
COc1ccc(NC(=O)c2ccc(S(=O)(=O)N3CC(C)CC(C)C3)cc2)cc1S(N)(=O)=O (stereo not drawn) | . | 39 | . | . | . | . | 180 | 152
CC(C)(C)Sc1ccc2nc3c(n2c1)CCCC3 | . | 30 | . | . | . | . | 95 | 56
